Laboratory results published in the supplement of paper PMC6555819.

test system: PPARg DBDmut IVT, anti-PPARg (DBD mutation: PPARg1 K132A/R137A, NR concentration 270 nM); test: PBM binding z-score (relative to random genomic background probes); higher = stronger binding; sequences stand for … in GC…GCGATTGACAGCGTAGAATGAAGG
Summary of the method: (§1)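 Custom Agilent 4×180K protein-binding microarrays carried double-stranded probes. Their 34-nt variable regions held direct-repeat seeds, single-nucleotide variants, half-site ablations and random human genomic background sequences. Arrays were incubated 1 h with ligand-free nuclear receptor dimers in PBS pH 7.4, 2% milk, 0.02% Triton X-100, 1 mM DTT, 0.2 mg/mL BSA and 0.4 mg/ml salmon testes DNA. Antibodies against each partner (one per run) detected binding, and scanned fluorescence was regression-normalized. Binding z-scores use random background probes as reference.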

Row | Sequence | PBM binding z-score
1 | ATATGTAGGTTATCGGGGCATTCAGTTTGCGCAT | 3.12
2 | TCTAGTTGGTCAAATGTCACACACTCGAAATGCG | 2.34
3 | CTACCAAGGTGAACAAGGTCGTTGGTTACTATTC | -0.188
4 | TCTTGTAGGTCAGCAGGTTAAGAAAGCTGGCCAA | 2.48
5 | CGAACTTGGTCAGAACAGGACAGTGAAGGATGAT | -0.53
6 | ACAGACAGGTGAGTGAAGGTAACTGAGCTGGACG | -0.756
7 | TCTATTAGTTGAAGGGCATCCGACGAGTCCGTTT | 0.308
8 | AGTCAAAGTTCATCTAGGTAAAGTAAGATATGCT | 0.713
9 | CCTTACGGGTCAAGGTTACAGCACGGGTGGTACG | -0.0526
10 | CAAACTACGTCAAGGTCAAAGTCGGTTTGTGCCA | 0.932
11 | CCTCGGAGGACATCAGGAGGTCAGAGCTGCCAGA | -1.84
12 | AGAACGAGGGCAATGAGTTGGTAGCACGGGTGGC | -0.0657
13 | AGTTAAAGTTCAGGACGAGGTAACGTAAAGCACG | 1.1
14 | ACAGACAGGTGAGTGCAGGTAACTCAGCTGGACG | -0.297
15 | TCATATAGGTAAAAGGTGAAAGCCGGTGTGGTAA | 1.17
16 | GCTGCTTGGTCAGGTTGGTCAGCTAACGGGTACG | -0.893
17 | CCTTACGGGTCACTCCAGGTTAGAGCATCGGAGT | -0.0184
18 | CCTACTGGGCCAAAAAGGACATTGATGCCGATAA | 0.0111

test system: PPARg homodimer (NR concentration 180 nM); test: as above
Summary of the method: as §1

Row | Sequence | PBM binding z-score
19 | CTACCAAGGTGAACAAGGTCGTTGACTACTATTC | 0.75
20 | GCTAGCTGGTCAGTAAAAGGTCACACACCGGTCG | 5.71
21 | AGTCAAAGTTCACTAGGTAACGTCAGATTCAGCT | 2.35
22 | CTCGAAAGGTAGGTTGAGGTGAGTATACGGATAA | 0.0947
23 | TCATATAGGTAAATGCGAGGTGAAAGTCCGATCT | 1.14
24 | TAGCCTAGGGCATTGGGCCAGTATAGTACGCATC | -1.01
25 | ATCTCTAGGTAAAGTTCAGTAAAAGATCGATAGA | 2.05
26 | CAGCCTAGGTCAGGGCTAGTATAGGAGGAACGTT | 0.47
27 | CAGACTAGGTCAGGGCCAGTATAGGAGGAACGTT | 0.388
28 | CCTCGGAGGACAGAAGGTCAGAGTTGTCCGCTTT | 0.997
29 | CTCGAAAGGTCGGTTGAGGTGAGTATCCGGATAA | 1.02
30 | ATCGAAAGGTCGAGGTGAGTATAGAGAAAGGGAA | 1.8
31 | AATACAGGGTCATCGTAGGCCAAAGTACGCACAG | 3.47
32 | CGTCCAAGCTCAATGCTAGGTCAGTGAAAGCATT | -0.137
33 | ATCTCTAGGTAAAGATAGTTCAGTGACTGCAAAT | 0.972
34 | TCTATTAGTTGAAGGGCAACCGGCGAGTCCGTTT | 1.25
35 | CTCGAAACGTCGGTTGAGGTGAGTATACGGATAA | 0.264
36 | ACTAGCAGGCCAAGGGACACTCAAGATTAGTCCG | -0.118
37 | TTACCAAGGTTAAGGTCGTTGATCCCTCTGTAGA | 1.05
38 | GCTGCTAGGTCAGGTTGGACAGCTAACGGGTACG | 0.345

Row | Sequence | PBM binding z-score
39 | GCTATTCGTTGAAAGGGCAACCGAATGATTCTCG | 0.801
40 | CAAACTAGGTCAAAGGTCAATGTCGAGCCAACCA | 8.27
41 | ATATGTAGGTTATCGGGGCATTCAGTTTGCGCAT | 2.07
42 | TCTAGTTGGTCAAATGTCACACACTCGAAATGCG | 2.58
43 | CTACCAAGGTGAACAAGGTCGTTGGTTACTATTC | 0.751
44 | TCTTGTAGGTCAGCAGGTTAAGAAAGCTGGCCAA | 2.31
45 | CGAACTTGGTCAGAACAGGACAGTGAAGGATGAT | -0.163
46 | ACAGACAGGTGAGTGAAGGTAACTGAGCTGGACG | -0.197
47 | TCTATTAGTTGAAGGGCATCCGACGAGTCCGTTT | 1.24
48 | AGTCAAAGTTCATCTAGGTAAAGTAAGATATGCT | 3.61
49 | CCTTACGGGTCAAGGTTACAGCACGGGTGGTACG | 1.7
50 | CAAACTACGTCAAGGTCAAAGTCGGTTTGTGCCA | 2.33
51 | CCTCGGAGGACATCAGGAGGTCAGAGCTGCCAGA | 1.23
52 | AGAACGAGGGCAATGAGTTGGTAGCACGGGTGGC | -0.218
53 | AGTTAAAGTTCAGGACGAGGTAACGTAAAGCACG | 2.09
54 | ACAGACAGGTGAGTGCAGGTAACTCAGCTGGACG | -0.465
55 | TCATATAGGTAAAAGGTGAAAGCCGGTGTGGTAA | 1.42
56 | GCTGCTTGGTCAGGTTGGTCAGCTAACGGGTACG | -0.123
57 | CCTTACGGGTCACTCCAGGTTAGAGCATCGGAGT | 1.58
58 | CCTACTGGGCCAAAAAGGACATTGATGCCGATAA | 0.363

test system: PXR:RXRa (NR concentration 270 nM, RXRa partner concentration 90 nM); test: as above
Summary of the method: as §1

Row | Sequence | PBM binding z-score
59 | CTACCAAGGTGAACAAGGTCGTTGACTACTATTC | 2.98
60 | GCTAGCTGGTCAGTAAAAGGTCACACACCGGTCG | 5.04
61 | AGTCAAAGTTCACTAGGTAACGTCAGATTCAGCT | 3.97
62 | CTCGAAAGGTAGGTTGAGGTGAGTATACGGATAA | 0.293
63 | TCATATAGGTAAATGCGAGGTGAAAGTCCGATCT | 1.1
64 | TAGCCTAGGGCATTGGGCCAGTATAGTACGCATC | -0.62
65 | ATCTCTAGGTAAAGTTCAGTAAAAGATCGATAGA | 2.07
66 | CAGCCTAGGTCAGGGCTAGTATAGGAGGAACGTT | 0.176
67 | CAGACTAGGTCAGGGCCAGTATAGGAGGAACGTT | 0.0784
68 | CCTCGGAGGACAGAAGGTCAGAGTTGTCCGCTTT | 1.77
69 | CTCGAAAGGTCGGTTGAGGTGAGTATCCGGATAA | 2.98
70 | ATCGAAAGGTCGAGGTGAGTATAGAGAAAGGGAA | 2.49
71 | AATACAGGGTCATCGTAGGCCAAAGTACGCACAG | 5.59
72 | CGTCCAAGCTCAATGCTAGGTCAGTGAAAGCATT | 0.0332
73 | ATCTCTAGGTAAAGATAGTTCAGTGACTGCAAAT | 1.06
74 | TCTATTAGTTGAAGGGCAACCGGCGAGTCCGTTT | 0.943
75 | CTCGAAACGTCGGTTGAGGTGAGTATACGGATAA | 0.0163
76 | ACTAGCAGGCCAAGGGACACTCAAGATTAGTCCG | -0.905
77 | TTACCAAGGTTAAGGTCGTTGATCCCTCTGTAGA | 3.04
78 | GCTGCTAGGTCAGGTTGGACAGCTAACGGGTACG | 0.082

Row | Sequence | PBM binding z-score
79 | GCTATTCGTTGAAAGGGCAACCGAATGATTCTCG | 0.591
80 | CAAACTAGGTCAAAGGTCAATGTCGAGCCAACCA | 7.07
81 | ATATGTAGGTTATCGGGGCATTCAGTTTGCGCAT | 1.72
82 | TCTAGTTGGTCAAATGTCACACACTCGAAATGCG | 1.09
83 | CTACCAAGGTGAACAAGGTCGTTGGTTACTATTC | 2.75
84 | TCTTGTAGGTCAGCAGGTTAAGAAAGCTGGCCAA | 1.95
85 | CGAACTTGGTCAGAACAGGACAGTGAAGGATGAT | -0.41
86 | ACAGACAGGTGAGTGAAGGTAACTGAGCTGGACG | 0.0727
87 | TCTATTAGTTGAAGGGCATCCGACGAGTCCGTTT | 0.775
88 | AGTCAAAGTTCATCTAGGTAAAGTAAGATATGCT | 5.45
89 | CCTTACGGGTCAAGGTTACAGCACGGGTGGTACG | 3.4
90 | CAAACTACGTCAAGGTCAAAGTCGGTTTGTGCCA | 4.63
91 | CCTCGGAGGACATCAGGAGGTCAGAGCTGCCAGA | 2.19
92 | AGAACGAGGGCAATGAGTTGGTAGCACGGGTGGC | 0.943
93 | AGTTAAAGTTCAGGACGAGGTAACGTAAAGCACG | 2.95
94 | ACAGACAGGTGAGTGCAGGTAACTCAGCTGGACG | -0.0581
95 | TCATATAGGTAAAAGGTGAAAGCCGGTGTGGTAA | 1.58
96 | GCTGCTTGGTCAGGTTGGTCAGCTAACGGGTACG | -0.298
97 | CCTTACGGGTCACTCCAGGTTAGAGCATCGGAGT | 4.28
98 | CCTACTGGGCCAAAAAGGACATTGATGCCGATAA | -0.396
